# Measured values taken from the supplement of paper PMC8728848.
# This excerpt belongs to a sample that is enriched for the strongest signals.
# Columns and labels:
# Test in all cases: glycan array binding signal (z-score within array); higher = stronger binding
# Details in all cases: glycan notation: IUPAC condensed, linker removed
# [1] = target: Gal(b1-4)GlcNAc(b1-3)Gal(b1-4)GlcNAc(b1-3)Gal(b1-4)GlcNAc(b1-2)[Gal(b1-4)GlcNAc(b1-3)Gal(b1-4)GlcNAc(b1-3)Gal(b1-4)GlcNAc(b1-6)]Man(a1-6)[Gal(b1-4)GlcNAc(b1-3)Gal(b1-4)GlcNAc(b1-3)Gal(b1-4)GlcNAc(b1-2)Man(a1-3)]Man(b1-4)GlcNAc(b1-4)[Fuc(a1-6)]GlcNAc
# Outline: (§1)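 From the Consortium for Functional Glycomics database, 3228 arrays were curated, keeping only those whose protein sequence was available. Binding is given as a within-array Z-score averaged across arrays sharing a protein sequence and across linkers. Negative Z-scores can be read as non-binding.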
# [2] = target: Gal(b1-4)GlcNAc(b1-3)Gal(b1-4)GlcNAc(b1-3)Gal(b1-4)GlcNAc(b1-3)Gal(b1-4)GlcNAc(b1-3)Gal(b1-4)GlcNAc(b1-2)[Gal(b1-4)GlcNAc(b1-3)Gal(b1-4)GlcNAc(b1-3)Gal(b1-4)GlcNAc(b1-3)Gal(b1-4)GlcNAc(b1-3)Gal(b1-4)GlcNAc(b1-6)]Man(a1-6)[Gal(b1-4)GlcNAc(b1-3)Gal(b1-4)GlcNAc(b1-3)Gal(b1-4)GlcNAc(b1-3)Gal(b1-4)GlcNAc(b1-3)Gal(b1-4)GlcNAc(b1-2)Man(a1-3)]Man(b1-4)GlcNAc(b1-4)[Fuc(a1-6)]GlcNAc
# Outline: as §1
# [3] = target: Gal(b1-4)GlcNAc(b1-3)GalNAc
# Outline: as §1
# [4] = target: Gal(b1-4)GlcNAc(b1-6)[Gal(b1-4)GlcNAc(b1-3)]GalNAc
# Outline: as §1
# Gal3S4S(b1-4)GlcNAc = target: Gal3S4S(b1-4)GlcNAc
# Outline: as §1
# Gal4S(b1-4)GlcNAc = target: Gal4S(b1-4)GlcNAc
# Outline: as §1
# GalNAc(a1-3)GalNAc = target: GalNAc(a1-3)GalNAc
# Outline: as §1
# [5] = target: GalNAc(b1-3)Gal(a1-4)Gal(b1-4)GlcNAc(b1-3)Gal(b1-4)Glc
# Outline: as §1
# GalNAc(b1-3)GalNAc = target: GalNAc(b1-3)GalNAc
# Outline: as §1
# GalNAc(b1-3)GlcNAc = target: GalNAc(b1-3)GlcNAc
# Outline: as §1
# GalNAc3S(b1-4)GlcNAc3S = target: GalNAc3S(b1-4)GlcNAc3S
# Outline: as §1
# [6] = target: GlcNAc(a1-6)Gal(b1-4)GlcNAc
# Outline: as §1
# [7] = target: GlcNAc(b1-3)Gal(b1-4)GlcNAc(b1-2)[GlcNAc(b1-3)Gal(b1-4)GlcNAc(b1-6)]Man(a1-6)[GlcNAc(b1-3)Gal(b1-4)GlcNAc(b1-2)Man(a1-3)]Man(b1-4)GlcNAc(b1-4)GlcNAc
# Outline: as §1
# [8] = target: GlcNAc(b1-3)Gal(b1-4)GlcNAc(b1-3)Gal(b1-4)GlcNAc(b1-3)Gal(b1-4)GlcNAc(b1-2)Man(a1-3)[GlcNAc(b1-3)Gal(b1-4)GlcNAc(b1-3)Gal(b1-4)GlcNAc(b1-3)Gal(b1-4)GlcNAc(b1-2)Man(a1-6)]Man(b1-4)GlcNAc(b1-4)GlcNAc
# Outline: as §1
# [9] = target: GlcNAc(b1-3)[GlcNAc(b1-6)]GalNAc
# Outline: as §1
# Kdn(a2-3)Gal(b1-3)GalNAc = target: Kdn(a2-3)Gal(b1-3)GalNAc
# Outline: as §1
# Kdn(a2-3)Gal(b1-4)Glc = target: Kdn(a2-3)Gal(b1-4)Glc
# Outline: as §1
# [10] = target: Man(a1-3)[Man(a1-6)]Man(a1-6)[Man(a1-3)]Man(b1-4)GlcNAc(b1-4)GlcNAc
# Outline: as §1
# [11] = target: Neu5Ac(a2-3)Gal(b1-3)GalNAc(b1-3)Gal(a1-4)Gal(b1-4)Glc
# Outline: as §1
# [12] = target: Neu5Ac(a2-3)Gal(b1-3)GlcNAc
# Outline: as §1
# [13] = target: Neu5Ac(a2-3)Gal(b1-3)GlcNAc(b1-2)Man
# Outline: as §1
# [14] = target: Neu5Ac(a2-3)Gal(b1-3)GlcNAc(b1-2)Man(a1-3)[GlcNAc(b1-4)][Neu5Ac(a2-3)Gal(b1-3)GlcNAc(b1-2)Man(a1-6)]Man(b1-4)GlcNAc(b1-4)GlcNAc
# Outline: as §1
# [15] = target: Neu5Ac(a2-3)Gal(b1-4)GlcNAc(b1-2)Man(a1-3)[Neu5Ac(a2-3)Gal(b1-4)GlcNAc(b1-2)Man(a1-6)]Man(b1-4)GlcNAc(b1-4)[Fuc(a1-6)]GlcNAc
# Outline: as §1
# [16] = target: Neu5Ac(a2-6)Gal(b1-4)GlcNAc(b1-2)Man(a1-3)[Neu5Ac(a2-6)Gal(b1-4)GlcNAc(b1-2)Man(a1-6)]Man(b1-4)GlcNAc(b1-4)[Fuc(a1-6)]GlcNAc
# Outline: as §1
# [17] = target: Neu5Ac(a2-6)Gal(b1-4)GlcNAc(b1-2)[Neu5Ac(a2-6)Gal(b1-4)GlcNAc(b1-4)]Man(a1-3)[GlcNAc(b1-4)][Neu5Ac(a2-6)Gal(b1-4)GlcNAc(b1-4)Man(a1-6)]Man(b1-4)GlcNAc(b1-4)GlcNAc
# Outline: as §1
# [18] = target: Neu5Ac(a2-6)Gal(b1-4)GlcNAc(b1-3)Gal(b1-4)[Fuc(a1-3)]GlcNAc(b1-3)Gal(b1-4)[Fuc(a1-3)]GlcNAc
# Outline: as §1
# [19] = target: Neu5Ac(a2-6)Gal(b1-4)GlcNAc(b1-3)GalNAc
# Outline: as §1
# [20] = target: Neu5Ac(a2-8)Neu5Ac(a2-3)Gal(b1-3)GalNAc(b1-4)[Neu5Ac(a2-8)Neu5Ac(a2-3)]Gal(b1-4)Glc
# Outline: as §1
# [21] = target: Neu5Gc(a2-8)Neu5Gc(a2-3)Gal(b1-4)GlcNAc
# Outline: as §1
binder,measurement,setting,value
GS7807G-bfa-506-18-506 (Bacteroides fragilis) (protein) ASCDKFDEINTDPDATTKVTSSLLATGLLLDITSSSASKSFIYDELLAKQMAWGESMEDYQYNVFGRSGFGGYTTLINAQKMVESVSDDNVNAYDGLAHFIKAYKIFYMSMEMGDLPYEEALQGELGLVRPKYNTQKEVMNFILSDLETAYELFSTAKDFDGDPILGGSISKWKKATTAFQLKVLMHLSKKESDADLKVKERFARIVASGSLMESNEDNLQMKYADKANTVYPFHNTNTKHAGYAMLSTMLIDKFKATGDIRMFYYAKPAKAKLNEGVTADSWDAYIGTDPSLPFEQIEKAYATEQYSGFNARYTDYPSGEPVVRLGYAEQNFILAEAAVRGWISGDASAYYKKAIRAHMEFIASNTPDEEVYHHGHPITEEAIAAFLETPAIQLSGEKEEDIEKILTQRYLASFMQHPYDVYYDYRRTGYPVLPINPATNRNTMNDRLPMRWMYPKSESDYNLEHQNEALERQFGGVDDVNKLMWILQ,glycan array binding signal (z-score),[1],2.78
same,glycan array binding signal (z-score),[2],4.67
same,glycan array binding signal (z-score),[3],-0.443
same,glycan array binding signal (z-score),[4],1.86
same,glycan array binding signal (z-score),Gal3S4S(b1-4)GlcNAc,-0.454
same,glycan array binding signal (z-score),Gal4S(b1-4)GlcNAc,-0.273
same,glycan array binding signal (z-score),GalNAc(a1-3)GalNAc,-0.209
same,glycan array binding signal (z-score),[5],-0.567
same,glycan array binding signal (z-score),GalNAc(b1-3)GalNAc,-0.744
same,glycan array binding signal (z-score),GalNAc(b1-3)GlcNAc,0.616
same,glycan array binding signal (z-score),GalNAc3S(b1-4)GlcNAc3S,-0.726
same,glycan array binding signal (z-score),[6],-0.271
same,glycan array binding signal (z-score),[7],0.698
same,glycan array binding signal (z-score),[8],0.543
same,glycan array binding signal (z-score),[9],-0.871
same,glycan array binding signal (z-score),Kdn(a2-3)Gal(b1-3)GalNAc,-0.399
same,glycan array binding signal (z-score),Kdn(a2-3)Gal(b1-4)Glc,-0.306
same,glycan array binding signal (z-score),[10],3.61
same,glycan array binding signal (z-score),[11],-0.786
same,glycan array binding signal (z-score),[12],-0.636
same,glycan array binding signal (z-score),[13],2.81
same,glycan array binding signal (z-score),[14],-0.528
same,glycan array binding signal (z-score),[15],-0.269
same,glycan array binding signal (z-score),[16],4.41
same,glycan array binding signal (z-score),[17],-0.864
same,glycan array binding signal (z-score),[18],-0.153
same,glycan array binding signal (z-score),[19],2.85
same,glycan array binding signal (z-score),[20],0.197
same,glycan array binding signal (z-score),[21],-0.712
